# Assay results as given in paper PMC7826789 (International Journal of Molecular Sciences, 2021).
compound,measurement,setting,value
COc1cc(C=NNc2ncnc3c2cnn3-c2ccccc2)ccc1O [GW513184X],Kinases covered,AurkA,AurkA
COc1cc(-c2cncc(-c3cnn(C4CCNCC4)c3)c2)cc(OC)c1OC [K05908],Kinases covered,BMPR1A,BMPR1A
same,Kinases covered,BMPR1B,BMPR1B
CC(C)N1CC(=O)N(C)c2cnc(Nc3cccc(S(=O)(=O)CCN4CCOCC4)c3)nc21 [BI00009348],Kinases covered,BMPR2,BMPR2
C=CC(=O)Nc1cc(-n2c(=O)ccc3cnc4ccc(-c5ccc(NS(C)(=O)=O)cc5)cc4c32)ccc1C [BMX-IN-1],Kinases covered,BMX,BMX
COc1ccc2[nH]c3c4[nH]c5ccc(OC)cc5c4c4c(c3c2c1)C(=O)NC4=O [GW296115X],Kinases covered,BRSK1,BRSK1
same,Kinases covered,BRSK2,BRSK2
